Reference: PubChem BioAssay (Tox21)
Results filed as inconclusive are left out. Active and inactive are the calls of the source. Unless noted, the call rests on the fitted dose curve.

Tests used:
[1] = Nuclear factor erythroid 2-related factor 2/antioxidant responsive element (Nrf2/ARE) small molecule agonists: qHTS cell viability counter screen in human keratinocytes (AID 1919968; active means well fitted curve in the direction sought with a large enough effect in the repeat runs; an effect the other way counts as inactive or inconclusive; further: nearly all actives have a fitted effect of over 55% in size)
How it was run: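 Measured as CellTiter-Fluor fluorescence, this readout tracks cytotoxicity in the same wells as the ARE-luciferase screen. HaCaT reporter cells (1,500/well) received compounds after a 5 h pre-incubation and were exposed for 23 h.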

[2] = Nuclear factor erythroid 2-related factor 2/antioxidant responsive element (Nrf2/ARE) small molecule agonists: luciferase reporter gene qHTS assay in human keratinocytes (AID 1919969); further: nearly all actives have a fitted effect of over 35% in size
[3] = target: Gonadotropin-releasing hormone receptor (Homo sapiens) (UniProt P30968); test: Human gonadotropin-releasing hormone receptor (GnRHR) small molecule agonists, calcium flux assay in GnRHR-HEK293 cells (AID 1920063); further: nearly all actives have a fitted effect of over 35% in size
How it was run: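 Fluorescence kinetics (480 nm excitation, 540 nm emission; 3 min, 1 s steps) report calcium mobilisation in human GnRHR-HEK293 cells in agonist mode. Dye incubation: 1 h, 37 C.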

[4] = target: KiSS-1 receptor (Homo sapiens) (UniProt Q969F8); test: Human kisspeptin (KISS1R) small molecule agonists, calcium flux assay in KISS1R-HEK293 cells (AID 1920064; active means well fitted curve in the direction sought with a large enough effect in the repeat runs; an effect the other way counts as inactive or inconclusive)
How it was run: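 Measures KISS1R agonism through calcium-sensitive dye fluorescence in stably transfected HEK293 cells, read for 3 min after pin-tool compound delivery; 15-point titrations in triplicate.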

[5] = G protein-coupled receptor (GPCR) small molecule agonists, calcium flux assay: HEK293 wild type cell line counter screen (AID 1920065)
How it was run: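 Readout: fluorescence at 480 nm excitation/540 nm emission, sampled at 1 s intervals for 3 min. Cells had been cultured 18 h, then dye-loaded 1 h at 37 C before compound or ATP addition.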

[6] = p53 small molecule agonists, cell-based qHTS assay with human liver microsomes (AID 1963577)
How it was run: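 Fluorescence of the beta-lactamase reporter in p53RE-bla cells, detected with LiveBLAzer substrate (2 h, room temperature, dark), served as the read-out after 16 h compound exposure at 37 C with human liver microsomes and NADPH, each 0.5 mg/mL final.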

[7] = p53 small molecule agonists, cell-based qHTS assay with rat liver microsomes (AID 1963578)
How it was run: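 Cells carrying a p53 response element–beta-lactamase reporter were plated and rested 5 h, then dosed with compound in DMSO plus rat liver microsomes and NADPH, each at 0.5 mg/mL final. After 16 h at 37 C, LiveBLAzer substrate was added for 2 h.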

[8] = p53 small molecule agonists, cell-based qHTS assay with human liver microsomes: qHTS cell viability counter screen (AID 1963579); further: nearly all actives have a fitted effect of over 45% in size
How it was run: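 Cytotoxicity counter screen: p53RE-bla, 4,000 cells/well; 5 h settle, 37 C/5% CO2; cpd + HLM 0.5 mg/mL + NADPH 0.5 mg/mL (final); 16 h, 37 C; CellTiter-Glo, 30 min RT, luminescence.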

[9] = p53 small molecule agonists, cell-based qHTS assay with rat liver microsomes: qHTS cell viability counter screen (AID 1963580); further: nearly all actives have a fitted effect of over 45% in size
How it was run: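 p53RE-bla HCT-116 cells were exposed 16 h at 37 C to compounds with rat liver microsomes (0.5 mg/mL) and NADPH (0.5 mg/mL). Viability was measured in the same wells as ATP content by CellTiter-Glo luminescence.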

[10] = p53 small molecule agonists, cell-based qHTS assay: qHTS cell viability counter screen (AID 1963581); further: nearly all actives have a fitted effect of over 45% in size
How it was run: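 In the same plates used for the p53 bla reporter, HCT-116 cells given compounds for 16 h at 37 C received CellTiter-Glo; luminescence was recorded 30 min later at room temperature.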

[11] = p53 small molecule agonists, cell-based qHTS assay (AID 1963582; active means well fitted activation curve with a large enough effect in the signal ratio in the repeat runs, not every such curve was filed as active; the % refers to the signal ratio)
How it was run: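 Compounds are pin-transferred in DMSO onto p53RE-bla cells and incubated 16 h at 37 C. The B/G FRET beta-lactamase substrate is then applied for 2 h at RT and fluorescence recorded.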

[12] = target: 5-hydroxytryptamine receptor 2A (Homo sapiens) (UniProt P28223); test: 5-hydroxytryptamine receptor 2A (HTR2A) small molecule antagonists, cell-based qHTS assay (AID 1963586); further: nearly all actives have a fitted effect of over 45% in size
How it was run: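 Antagonist-mode intracellular calcium assay: DOI (4 nM) added after 5 min compound pre-incubation at room temperature to dye-loaded HTR2A-CHO cells. Fluorescence followed for 3 min, sampled every second.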

[13] = target: 5-hydroxytryptamine receptor 2A (Homo sapiens) (UniProt P28223); test: 5-hydroxytryptamine receptor 2A (HTR2A) small molecule agonists, cell-based qHTS assay (AID 1963587); further: nearly all actives have a fitted effect of over 30% in size
How it was run: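 CHO cells stably expressing human HTR2A, plated 18 h, loaded with calcium dye 1 h at 37 C. Agonist mode: compounds added and intracellular calcium fluorescence recorded kinetically for 2 min at 1 sec intervals.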

[14] = target: Muscarinic acetylcholine receptor M1 (Homo sapiens) (UniProt P11229); test: Cholinergic receptor muscarinic 1 (CHRM1) small molecule antagonists, cell-based qHTS assay (AID 1963588); further: nearly all actives have a fitted effect of over 40% in size
How it was run: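 CHRM1-CHO calcium-flux assay, antagonist mode. Cells were seeded 18 h, dye-loaded 1 h at 37 C and given compound for 5 min at RT, then acetylcholine was added at 50nM. FDSS fluorescence was read 3 min; 15 concentrations, three runs.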

[15] = target: Muscarinic acetylcholine receptor M1 (Homo sapiens) (UniProt P11229); test: Cholinergic receptor muscarinic 1 (CHRM1) small molecule agonists, cell-based qHTS assay (AID 1963589); further: nearly all actives have a fitted effect of over 35% in size; further: potency means the concentration at half of the fitted maximal effect
How it was run: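 Each compound was tested at 15 concentrations across three independent runs on dye-loaded CHO cells stably expressing human CHRM1, reading intracellular calcium fluorescence kinetically at 1 sec intervals.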

[16] = cAMP Responsive Elements (CRE) small molecule agonists, cell-based qHTS assay (AID 1963590)
How it was run: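 Cell line: CRE-bla HEK 293T; medium DMEM/10% dialyzed FBS/0.1 mM NEAA/1 mM pyruvate/25 mM HEPES; 3 h compound exposure; beta-lactamase FRET readout after 2 h substrate loading at RT.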

[17] = cAMP Responsive Elements (CRE) small molecule antagonists, cell-based qHTS assay (AID 1963591; active means well fitted inhibition curve with a large enough effect in the signal ratio in the repeat runs, not every such curve was filed as active; the % refers to the signal ratio)
How it was run: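 Inhibition of NKH477-driven (0.25 uM final) CRE-beta-lactamase signal in HEK293T cells, 3 h compound exposure at 37 °C, detected by FRET substrate fluorescence.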

[18] = target: Beta-2 adrenergic receptor (Homo sapiens) (UniProt P07550); test: Adrenergic beta2 receptor (ADRB2) small molecule antagonists, cell-based qHTS assay (AID 1963592); further: series mostly up to about 92 µM; nearly all actives have a fitted effect of over 50% in size
How it was run: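 Cells (CHO, stable ADRB2 overexpression) incubated 18-20hr at 37C; compounds added from DMSO; agonist mix (1nM isoproterenol, 100uM IBMX, 25uM Ro-20-1724) added; 0.5hr RT; d2-cAMP and anti-cAMP-cryptate added; 1hr RT; 665/615 nm read.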

[19] = target: D(2) dopamine receptor (Homo sapiens) (UniProt P14416); test: Dopamine D2 receptor (DRD2) small molecule antagonists, cell-based qHTS assay (AID 1963595; active means well fitted inhibition curve with a large enough effect in the signal ratio in the repeat runs, with a control signal flat; the % refers to the signal ratio)
How it was run: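 HEK293 cells stably expressing DRD2 were preincubated with 0.1 mM Ro20-1724, then with compound for 10 min at room temperature. Cells were stimulated with 200 nM NKH477 plus 12 nM quinpirole for 30 min, and cAMP was read by HTRF.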

[20] = target: D(2) dopamine receptor (Homo sapiens) (UniProt P14416); test: Dopamine D2 receptor (DRD2) small molecule agonists, cell-based qHTS assay (AID 1963594); further: nearly all actives have a fitted effect of over 35% in size
How it was run: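 HEK293 cells stably expressing human DRD2, pre-treated with PDE inhibitor Ro20-1724 (0.1 mM final) and compound 10 min at room temperature, then stimulated with NKH477 (200nM […]) for 30 min. cAMP read by HTRF (665/620 nm).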

Measured: Potency

Sequence of D(2) dopamine receptor (Homo sapiens) (P14416 whole entry, looked up): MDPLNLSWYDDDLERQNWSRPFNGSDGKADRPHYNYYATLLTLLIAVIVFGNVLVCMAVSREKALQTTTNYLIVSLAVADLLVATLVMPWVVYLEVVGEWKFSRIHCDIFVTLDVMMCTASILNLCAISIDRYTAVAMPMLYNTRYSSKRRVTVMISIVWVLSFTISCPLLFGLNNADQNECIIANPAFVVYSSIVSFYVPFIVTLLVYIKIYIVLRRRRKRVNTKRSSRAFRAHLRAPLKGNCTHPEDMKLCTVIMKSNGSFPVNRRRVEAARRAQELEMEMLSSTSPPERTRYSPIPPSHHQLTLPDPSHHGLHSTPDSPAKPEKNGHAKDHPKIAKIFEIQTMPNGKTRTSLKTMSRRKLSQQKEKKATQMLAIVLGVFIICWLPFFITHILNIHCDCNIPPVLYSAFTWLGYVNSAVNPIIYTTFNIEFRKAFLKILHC
Sequence of Gonadotropin-releasing hormone receptor (Homo sapiens) (P30968 whole entry, looked up): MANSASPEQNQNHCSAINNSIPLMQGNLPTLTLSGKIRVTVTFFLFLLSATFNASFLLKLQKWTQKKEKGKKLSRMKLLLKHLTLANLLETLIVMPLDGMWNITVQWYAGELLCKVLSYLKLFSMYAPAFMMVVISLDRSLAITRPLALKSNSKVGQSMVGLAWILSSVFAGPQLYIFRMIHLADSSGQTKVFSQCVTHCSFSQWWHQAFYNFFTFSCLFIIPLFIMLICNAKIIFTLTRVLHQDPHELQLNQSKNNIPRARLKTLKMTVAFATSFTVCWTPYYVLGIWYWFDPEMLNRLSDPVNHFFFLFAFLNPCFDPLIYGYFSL
Sequence of KiSS-1 receptor (Homo sapiens) (Q969F8 whole entry, looked up): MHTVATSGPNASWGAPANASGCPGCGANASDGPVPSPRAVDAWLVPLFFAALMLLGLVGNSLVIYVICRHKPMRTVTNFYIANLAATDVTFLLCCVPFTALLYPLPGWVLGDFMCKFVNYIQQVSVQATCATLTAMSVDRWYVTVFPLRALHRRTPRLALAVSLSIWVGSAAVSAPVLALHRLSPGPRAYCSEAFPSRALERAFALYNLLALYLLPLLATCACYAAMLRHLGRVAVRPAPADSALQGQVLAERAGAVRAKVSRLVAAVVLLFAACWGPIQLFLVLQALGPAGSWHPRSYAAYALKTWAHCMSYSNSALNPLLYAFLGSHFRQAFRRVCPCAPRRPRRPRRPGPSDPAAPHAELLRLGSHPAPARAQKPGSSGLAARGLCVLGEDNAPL
Sequence of 5-hydroxytryptamine receptor 2A (Homo sapiens) (P28223 whole entry, looked up): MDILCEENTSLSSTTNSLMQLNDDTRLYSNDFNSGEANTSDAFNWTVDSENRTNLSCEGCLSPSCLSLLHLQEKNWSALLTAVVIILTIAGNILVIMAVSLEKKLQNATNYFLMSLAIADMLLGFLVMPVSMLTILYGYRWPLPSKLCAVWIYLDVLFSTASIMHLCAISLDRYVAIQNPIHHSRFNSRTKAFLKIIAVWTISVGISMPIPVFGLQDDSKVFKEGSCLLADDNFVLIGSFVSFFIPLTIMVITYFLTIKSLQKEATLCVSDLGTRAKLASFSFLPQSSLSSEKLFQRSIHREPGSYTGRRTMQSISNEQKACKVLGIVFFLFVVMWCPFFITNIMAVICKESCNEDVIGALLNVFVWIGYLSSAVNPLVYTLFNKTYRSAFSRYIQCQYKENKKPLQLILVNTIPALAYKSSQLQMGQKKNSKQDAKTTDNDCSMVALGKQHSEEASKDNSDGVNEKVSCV
Sequence of Beta-2 adrenergic receptor (Homo sapiens) (P07550 whole entry, looked up): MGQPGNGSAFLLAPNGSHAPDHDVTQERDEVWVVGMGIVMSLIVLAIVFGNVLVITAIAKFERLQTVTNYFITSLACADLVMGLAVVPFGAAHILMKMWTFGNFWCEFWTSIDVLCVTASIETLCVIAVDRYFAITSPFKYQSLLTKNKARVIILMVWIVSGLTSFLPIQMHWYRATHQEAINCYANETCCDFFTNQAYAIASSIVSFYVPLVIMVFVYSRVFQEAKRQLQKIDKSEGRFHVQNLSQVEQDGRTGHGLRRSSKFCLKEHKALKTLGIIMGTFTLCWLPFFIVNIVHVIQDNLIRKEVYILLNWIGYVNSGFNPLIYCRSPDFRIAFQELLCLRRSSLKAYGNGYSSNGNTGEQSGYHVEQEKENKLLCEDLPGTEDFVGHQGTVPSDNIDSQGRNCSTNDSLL
Sequence of Muscarinic acetylcholine receptor M1 (Homo sapiens) (P11229 whole entry, looked up): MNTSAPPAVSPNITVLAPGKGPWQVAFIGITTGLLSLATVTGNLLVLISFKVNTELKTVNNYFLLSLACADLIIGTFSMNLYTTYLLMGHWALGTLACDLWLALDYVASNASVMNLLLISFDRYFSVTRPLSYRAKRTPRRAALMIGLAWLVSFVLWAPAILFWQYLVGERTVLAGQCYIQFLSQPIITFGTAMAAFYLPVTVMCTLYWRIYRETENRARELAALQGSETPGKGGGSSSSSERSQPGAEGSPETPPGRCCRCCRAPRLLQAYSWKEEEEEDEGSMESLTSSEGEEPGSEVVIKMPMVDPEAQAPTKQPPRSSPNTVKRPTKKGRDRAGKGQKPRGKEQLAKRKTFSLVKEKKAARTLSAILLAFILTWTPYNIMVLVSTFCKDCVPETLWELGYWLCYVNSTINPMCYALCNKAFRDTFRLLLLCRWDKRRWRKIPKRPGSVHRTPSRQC

O=c1[nH]c(=O)c2cn[nH]c2[nH]1
not listed: [20]
inactive: all other assays above

O=C(O)Cc1ccc(CCNS(=O)(=O)c2ccc(Cl)cc2)cc1
inactive: all assays above

COc1ccc(N=[N+]([O-])c2ccc(OC)cc2)cc1
not listed: [19]
inactive: all other assays above

CC(C)(C)OCC1CO1 (stereo not given)
not listed: [20]
inactive: all other assays above

CCC(=O)Nc1cccc(N)c1
not listed: [19]
inactive: all other assays above

Cc1c(I)c(=O)n(-c2ccccc2)n1C
active: [15] 37.9 nM
not listed: [20]
inactive: all other assays above

O=C(OC(=O)c1ccccc1)c1ccccc1
inactive: all assays above
